Results filed as inconclusive are left out. A call without a number means that no potency is given here. The source made the active and inactive calls. Calls follow the shape of the full dose curve.
Potency is read from the fitted curve at half-maximal effect.

Sequence of Bile acid receptor (Homo sapiens) (Q96RI1 whole entry, looked up): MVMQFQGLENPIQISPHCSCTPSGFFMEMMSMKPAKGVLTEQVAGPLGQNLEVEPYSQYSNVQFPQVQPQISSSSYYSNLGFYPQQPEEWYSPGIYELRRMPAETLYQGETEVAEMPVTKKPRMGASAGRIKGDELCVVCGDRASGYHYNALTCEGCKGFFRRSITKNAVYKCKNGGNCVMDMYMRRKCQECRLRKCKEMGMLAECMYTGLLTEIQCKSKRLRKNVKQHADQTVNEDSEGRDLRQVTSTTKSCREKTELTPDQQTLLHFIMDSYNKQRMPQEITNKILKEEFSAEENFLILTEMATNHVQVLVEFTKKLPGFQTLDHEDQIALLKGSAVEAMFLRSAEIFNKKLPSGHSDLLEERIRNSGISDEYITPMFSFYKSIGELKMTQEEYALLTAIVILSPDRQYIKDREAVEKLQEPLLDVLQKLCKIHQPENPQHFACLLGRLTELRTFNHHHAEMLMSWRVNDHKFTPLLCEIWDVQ

The test addresses Bile acid receptor (Homo sapiens) (UniProt Q96RI1). The test is described as follows: qHTS assay for small molecule antagonists of farnesoid X receptor signaling (AID 588526). The conditions noted are these: HEK293T FXR-UAS-bla, beta-lactamase ratio, antagonist mode; series mostly up to 76.7 µM. An excerpt: NIH Chemical Genomics Center [NCGC] U.S. Environmental Protection Agency [EPA] National Institutes of Environmental Health Sciences [NIEHS] National Toxicology Program [NTP] NCGC Assay Overview The farnesoid-X-receptor (FXR), a nuclear hormone receptor is highly expressed in liver, intestine, kidney and adrenal cortex. Natural ligands of FXR are the bile acids (Cholic acid, Chenodeoxy cholic acid etc). It is an important regulator of diverse metabolic pathways, including the bile acid homeostasis, lipid and glucose metabolisms. FXR regulates the expression of target genes by binding either as a monomer or as a heterodimer with RXR (retinoid X receptor). As FXR regulates a large number of target genes involved in bile acid, lipoprotein and glucose metabolisms, it is a potential pharmacological target for bile acid and lipid disorders. Thus screening environmental chemicals on FXR signaling can be used for the studies focused on metabolic syndrome, hepatic and intestinal toxicity etc.
NCGC Assay Protocol Summary Using a beta-lactamase reporter-gene under control of Farnesoid X receptor (FXR) response element, a cell-based assay [GeneBLAzer FXR-UAS-bla assay developed by Invitrogen] was used to measure FXR ligands signaling. GeneBLAzer FXR-UAS-bla HEK293T cells were used with assay medium containing 10% dialyzed FBS. The assay was performed in clear bottom black Greiner 1536-well plates. Guggulsterone were used in the screen as the positive control. Library compounds were measured for their ability to inhibit the reporter gene activity. Compounds were screened in a titration series in 1536-well format. The fluorescence intensity (405 nm excitation, 460/530 nm emission) was measured using an EnVision plate reader. Data was normalized relative to Chenodeoxycholic acid (50 uM, 100%), and DMSO only wells (basal, 0%). Concentration-response titration points for each compound were fitted to the Hill equation yielding concentrations of half-maximal inhibition (IC50) and maximal response (efficacy) values. qHTS protocol for FXR beta-lactamase assay in antagonist mode [Step] [Parameter] [Value] [Description] 1. Reagent; 5 uL; 5000 cells/well 2. Incubation; 37 C for 5-7 hrs 3. Compounds; 23 nL; 0.59 nM to 92 uM 4. Controls (Guggulsterone, FXR antagonist); 23 nL, - One column of dose response, start 200 uM, 1:2 dilutions in duplicates 5. Agonist (Stimulator); 1uL; Chenodeoxycholic acid at 100 uM and 50 uM final concentrations 6. Incubation; 37 C for 16 hrs 7. Detection reagent; 1 uL of CCF4-dye 8. Incubation; RT for 2 hrs 9. Detection; Fluorescence; Envision plate reader
On the technique in general: In qHTS, concentration-response curves come from the screen itself.
For `CCC(C)(C)c1ccc(O)cc1`, the Potency entry was “inactive”.
In the case of `O=P1(N(CCCl)CCCl)NCCCO1` (stereo not drawn), the Potency result is “inactive”.
Under `C[C@]12CCC(=O)C=C1CC[C@@H]1[C@@H]2CC[C@]2(C)C(=O)CC[C@@H]12` stands “inactive”; under `COC(=O)C(c1ccccc1)C1CCCCN1` (stereo not drawn), “inactive”.
In the case of `O=C(O)CCCc1ccc(N(CCCl)CCCl)cc1` it was “inactive”.
In the case of `Nc1ccccc1C(=O)O` it was “inactive”; in that of `CN1C[C@H](C(=O)N[C@]2(C)O[C@@]3(O)[C@@H]4CCCN4C(=O)[C@H](Cc4ccccc4)N3C2=O)C=C2c3cccc4[nH]cc(c34)C[C@H]21`, 39.8 µM (active).
Take `CC(=O)N1CCN(c2ccc(OC[C@H]3CO[C@](Cn4ccnc4)(c4ccc(Cl)cc4Cl)O3)cc2)CC1`: the Potency is 44.7 µM (active).
In the case of `C[C@]1(O)CC[C@H]2[C@@H]3CCC4=CC(=O)CC[C@]4(C)[C@@]3(F)[C@@H](O)C[C@@]21C` it was “inactive”; in that of `Clc1ccc(C(c2ccc(Cl)cc2)C(Cl)(Cl)Cl)cc1`, “inactive”.
In the case of `[N-]=[N+]=CC(=O)OC[C@H](N)C(=O)O` it was “inactive”.
Under `Nc1nc(N)nc(NC2CC2)n1` stands “inactive”; under `COP(=S)(OC)SCN1C(=O)c2ccccc2C1=O`, “inactive”.

The values above are taken from PubChem BioAssay (NCATS).
